Sfp PPTase inh – inhibitors of Bacillus subtilis Sfp phosphopantetheinyl transferase | Q9F4F7 | Potency, µM, inactives show largest response in the series, negative = inhibition, actives largely listed as inhibitors | AID 1490 | 3.5% of 310,000 active | Biochemical Sfp PPTase activity, qHTS;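 note: the enzyme is Sfp with the accession as filed and its product quenches rhodamine fluorescence; 0% = enzyme reaction without inhibitor and -100% = no enzyme wells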
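After 15 min at room temperature with compound, 15 nM Sfp received 5 uM rhodamine-CoA plus 12.5 uM BHQ-2-ybbR (50 mM Hepes pH 7.6, 10 mM MgCl2). Rate came from the fluorescence difference over 30 min, ex 525/em 598 nm.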
JMJD2A Tudor inh – inhibitors of human JMJD2A Tudor domain. Potency, µM (doses to about 114 µM), for the others: top-dose activity change, negative = inhibition, hits mostly inhibitors. AlphaScreen JMJD2A-Tudor / H3K4me3 peptide binding. O75164. 4.4% of 390,000 active; note: % is set by controls: 0 for no effect and ±100 for the full control effect; nearly all actives have a fitted effect of over 50% in size
G9a block – G9a (human) methyltransferase inhibition; Q96KQ7; G9a H3K9 monomethylation, AlphaScreen, 2 h; Potency, µM (highest dose often 102 µM), for inactives: at the top dose activity, negative = inhibition, hits mostly inhibitors; 8.8% of 350,000 active; note: % is set by controls: 0 for no effect and ±100 for the full control effect; nearly all actives have a fitted effect of over 75% in size
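Readings reflect AlphaScreen signal from monomethyl-H3K9 antibody detection. HMT at 20 nM; substrate b-H3K9 500 nM; cofactor SAM 20 uM; 2 h RT reaction; compounds tested as titrations in qHTS with 15 min preincubation.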
HP1b chromo inh – blocks HP1-beta chromodomain binding to methylated histone tails | AlphaScreen HP1-beta / biotin-H3K9me3 peptide binding | Potency, µM (top dose mostly 114 µM), for the others: at the top dose activity change, negative = inhibition, most hits filed as inhibitors | 0.56% of 390,000 active; note: nearly all actives have a fitted effect of over 70% in size
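HP1-beta protein (50 nM final) preincubated 30 min at room temperature with biotinylated H3(1-18)K9me3 peptide (50 nM) in PBS pH 7.4, 0.01% Tween-20, then compound added for 30 min. AlphaScreen streptavidin donor/nickel chelate acceptor beads (10 ug/mL final), 30 min dark, luminescence read.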
BAZ2B inh – BAZ2B (human) inhibition; AID 504333; AlphaScreen BAZ2B-H3K14Ac peptide displacement; Q9UIF8; 4.4% of 360,000 active; Potency, µM (top dose mostly 114 µM), for the others: top-dose activity change, negative = inhibition, actives largely listed as inhibitors; note: % is set by controls: 0 for no effect and ±100 for the full control effect; nearly all actives have a fitted effect of over 60% in size
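BAZ2B (50 nM) with biotin-H3(5-23)K14Ac peptide (50 nM) in PBS pH 7.4, 0.01% Tween-20, preformed 30 min, then compound 30 min at room temperature; top concentration 110uM. AlphaScreen streptavidin donor/nickel chelate acceptor beads (10 ug/mL final), 20 min dark, signal read.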
PLK1 PBD inh – inhibitors of human PLK1 polo-box domain binding; P53350; Plk1 PBD binding of FITC phosphopeptide, fluorescence polarization; Potency, µM, inactives show max response, negative = inhibition, most hits filed as inhibitors; 2.8% of 360,000 active; AID 720504; note: series mostly up to about 57 µM; % is set by controls: 0 for no effect and ±100 for the full control effect; nearly all actives have a fitted effect of over 65% in size
Numbers without * were called inactive; ? = inconclusive; . = no result shown; [ ] = dose if it differs, or a comment. In the library only some 12% were active in any assay of this set; here they are far more common. Calls come from the whole dose curve; as a rule, active = well fitted curve in the direction sought with a large enough effect; inconclusive = small, poorly fitted or top-dose-only effect, or another doubt; inactive = no such curve, though single readings can be large; an effect the other way counts as inactive or inconclusive. Potency is the fitted concentration of half-maximal effect.

SMILES | Sfp PPTase inh | JMJD2A Tudor inh | G9a block | HP1b chromo inh | BAZ2B inh | PLK1 PBD inh
COc1cc([N+](=O)[O-])cc2sc(NC(C)=O)nc12 | 40µM* | -4% | -21%[12.7 µM] | 13% | -14% | -22%
CCc1ccc(Oc2c(C(F)(F)F)oc3c(CN4CCN(C)CC4)c(O)ccc3c2=O)cc1 | . | -18% | -2%[59 µM] | 25% | -17% | .
CC[C@H](C)[C@H](NC(=O)[C@H](Cc1ccc(O)cc1)NC(=O)[C@H](Cc1cnc[nH]1)NC(=O)[C@H](CCCNC(=N)N)NC(=O)[C@H](CC(C)C)NC(=O)[C@H](C)NC(=O)[C@H](CO)NC(=O)[C@H](Cc1ccc(O)cc1)NC(=O)[C@H](Cc1ccc(O)cc1)NC(=O)[C@H](CCCNC(=N)N)NC(=O)[C@H](C)NC(=O)[C@H](CCSC)NC(=O)[C@H](CC(=O)O)NC(=O)[C@H](CCC(=O)O)NC(=O)[C@H](C)NC(=O)[C@@H]1CCCN1C(=O)[C@H](C)NC(=O)[C@H](CC(=O)O)NC(=O)[C@H](CCC(=O)O)NC(=O)CNC(=O)[C@@H]1CCCN1C(=O)[C@H](CC(N)=O)NC(=O)[C@H](CC(=O)O)NC(=O)[C@@H]1CCCN1C(=O)[C@H](CCCCN)NC(=O)[C@H](CO)NC(=O)[C@@H]1CCCN1C(=O)[C@@H](N)Cc1ccc(O)cc1)C(=O)N[C@@H](CC(N)=O)C(=O)N[C@@H](CC(C)C)C(=O)N[C@@H](CC(C)C)C(=O)N[C@H](C(=O)N[C@@H](CCCNC(=N)N)C(=O)N1CCC[C@H]1C(=O)N[C@@H](CCCNC(=N)N)C(=O)N[C@@H](Cc1ccc(O)cc1)C(N)=O)[C@@H](C)O | -21% | . | . | . | . | .
O=C(c1ccc2ccccc2n1)N1CCN(c2ccccc2)CC1 | 20% | -11% | -39% | 6% | 8% | -3%
CC(C)CCOc1ccc(C(=O)NNC(=O)CNC(=O)c2ccccc2F)cc1 | . | -22% | . | 16% | . | -7%
COC(=O)Cn1c2[n+](c3ccccc31)CC(O)CS2 (centres undefined) | 14% | -4% | -28%[59 µM] | 42% | -1% | -4%
COc1cc(OC)c2c(-c3ccccc3)cc(=O)oc2c1C(CCN1CCN(c2ccccc2)CC1)c1ccc(N(C)C)cc1 (centres undefined) | 1% | 4.5µM* | ? | ? | 4.5µM* | 4%
Cc1ccccc1C1CC(=O)Oc2cc(O)ccc21 (centres undefined) | 2% | -26% | 1% | 8% | . | 17µM*
Cc1ccc(C(=O)Nc2ccc(C(=O)N/N=C/c3cccnc3)cc2)cc1 | -5% | ? | 79µM* | ? | -34% | -1%
C/C(=N\Nc1ccccn1)c1cccs1 | -26% | -15% | -30% | ? | . | -7%
Cn1c(=O)c(-c2ccc(F)c(F)c2)nc2cncnc21 | 6% | . | 3%[0.501 µM] | . | . | .
CCCN1CNc2c(c(=O)[nH]c(=S)n2CCC)C1 | . | -24% | . | 20% | . | .
CCCCC[C@H](O)/C=C/[C@@H]1[C@@H](C/C=C\CCCC(=O)OC)[C@@H](O)C[C@H]1O | 25µM* | 22µM* | 40µM* | ? | 14µM* | -15%
Cc1nn2c(=O)cc(COC(=O)c3ccc(NC(=O)c4cccc(Br)c4)cc3)nc2s1 | . | -21% | -28%[59 µM] | -16% | -5% | .
COc1ccc(-n2c(=O)c3ccccc3c3ccccc3c2=O)cc1 | 13% | 5% | 10µM* | 35% | -30% | -15%
CCOC(=O)C1CCN(C(c2ccccc2)c2c(O)cc(C)n(Cc3ccco3)c2=O)CC1 (centres undefined) | . | -11% | -49%[59 µM] | 40%[57 µM] | -19% | .
Cn1/c(=N/N=C/c2ccc(N3CCOCC3)cc2)sc2ccccc21 | 3% | -13% | -38% | 20% | ? | 0%
C=CCSc1n[nH]c(-c2ccc(OCCC)cc2)n1 | -7% | -2% | 5%[12.7 µM] | 58% | 8% | -5%
CCCCn1c(NC(=S)Nc2ccccc2)nc2ccccc21 | 5% | 40µM* | 1%[59 µM] | ? | 7.9µM* | -16%
CC(C)N(C(=O)Cn1cc(S(=O)(=O)Cc2ccc(Br)cc2)c2ccccc21)C(C)C | . | 0% | 1%[59 µM] | 35% | -3% | .
Cc1ccc2occ(-c3cc(-c4ccc(Cl)cc4)nc4c3COc3ccccc3-4)c(=O)c2c1 | . | -10% | 20%[59 µM] | 35% | -21% | .
COc1cc(C(=O)NCC(c2ccco2)N2CCc3ccccc32)cc(OC)c1OC (centres undefined) | . | ? | 50µM* | -26% | 79µM* | 5%
Cc1nc2scc(-c3ccco3)c2c(=O)n1/N=C/N(C)C | 13µM* | -23% | -39%[12.7 µM] | 23% | -1% | -11%
Cc1cccc(NC(=S)N(Cc2ccc(Cl)cc2)Cc2ccc(C(=O)O)cc2)c1 | 3% | -15% | -45% | 18% | 1% | -11%
Cc1cc(NC(=S)NC(=O)c2ccco2)c2ccccc2n1 | 28µM* | ? | ? | 16% | -5% | -15%
SMILES | Sfp PPTase inh | JMJD2A Tudor inh | G9a block | HP1b chromo inh | BAZ2B inh | PLK1 PBD inh
FC(F)(F)c1ccccc1CN1CCN(C2CCCCCC2)CC1 | -60% | 6.3µM* | 2.5µM* | ? | 50µM* | -11%
CC1=NN(C(N)=S)C(=O)C1N=Nc1ccc(O)cc1 (centres undefined) | 14µM* | -8%[11.4 µM] | ? | -27% | -21% | ?
CCN1CCCc2cc(CN(CCN3CCOCC3)C(=S)Nc3ccc(OC)c(Cl)c3)ccc21 | -2% | ? | 50µM* | 18% | ? | -5%
CCOC(=O)c1[nH]c(CN2CCN(c3ccc(OC)cc3)CC2)c(C(=O)OCC)c1C | 8% | 50µM* | 22µM* | 45µM* | 14µM* | -2%
O=C(NC1CCCCC1)Oc1cc2oc(=O)sc2cc1Br | 16µM* | -27% | 40µM* | 1% | -19% | 2.1µM*
Cc1c(Cl)cccc1NC(=O)Cn1c(=O)nc(-c2ccccc2)c2ccccc21 | . | -22% | 26%[59 µM] | 3% | -15% | .
O=C(O)/C(=C\c1ccc(Cl)c([N+](=O)[O-])c1)c1ccc(S(=O)(=O)N2CCCC2)s1 | . | ? | -4%[2.33 µM] | -2% | 56µM* | -26%
COCCCn1c(-c2ccccc2Cl)n[nH]c1=S | 9% | 7.9µM* | 2.2µM* | 22% | -1% | -1%
CCc1ccc2oc(-c3ccc(OC)cc3)cc(=Nc3c(C)n(C)n(-c4ccccc4)c3=O)c2c1 | 79µM* | ? | 25µM* | ? | 40µM* | 1%
Cc1ccccc1NC(=O)CN1C(=O)CSc2ccc(S(=O)(=O)N3CCCCC3)cc21 | 2% | ? | 7%[59 µM] | 2% | -6% | 21µM*
Cc1oc(-c2ccc(C(=O)NCc3ccccc3Cl)cc2)nc1CN1CCc2ccccc21 | . | ? | -31%[59 µM] | -3%[57 µM] | ? | .
Clc1nc(NC2CCCCC2)c2cn[nH]c2n1 | . | -15% | . | 29% | . | 9%
COc1ccc(NC(=S)NCCc2ccc(S(N)(=O)=O)cc2)c(OC)c1 | ? | 5%[11.4 µM] | 35µM* | 26% | 2% | -24%
Cc1nc2ccccc2cc1C(=O)NCc1ccc(F)cc1 | 16% | 0% | 20%[0.0925 µM] | 39% | -1% | 0%
Cc1ccc(S(=O)(=O)NN=C2CCc3ccccc32)cc1 | . | . | . | . | . | -17%
O=C1CCCC/C1=C\Nc1ccc(O)cc1 | 22µM* | -24% | 0.89µM* | 17% | 0% | -1%
Cc1nc(N(C)C)c2sc(=S)n(C)c2n1 | -28% | -11% | 9% | 63% | -3% | -13%
CC(C(=O)NC1CCCC1)n1c(-c2ccccn2)nc2ccccc21 (centres undefined) | . | . | . | . | . | -1%
C#CCOCCOCCOCCNc1nc(N2CCN(C(=O)CCCCCCCCCCNC(=O)Cn3cc(CCCCCN)nn3)CC2)nc(N2CCN(C(=O)CCCCCCCCCCNC(=O)[C@@H](CCC(=O)O)n3cc(CCCCCN)nn3)CC2)n1 | . | ? | 7%[2.33 µM] | 20% | -32% | -2%
Cc1ccc(S(=O)(=O)N(CC(=O)N2CCC(C)CC2)Cc2ccccc2F)cc1 | -9% | -5% | 4%[2.33 µM] | 25% | 8% | -3%
CCOC(=O)c1cc(C#N)c(N2CCN(c3ccc(OC)cc3)CC2)[nH]c1=O | 5% | -27% | 5µM* | 5% | ? | -10%
Cc1ccc(-n2c(O)c(C=Nc3ccc4c(c3)OCO4)c3ccccc3c2=O)cc1C | 35µM* | -7% | -25%[59 µM] | 37% | -5% | -6%

High-throughput results: PubChem BioAssay, National Center for Advancing Translational Sciences (NCATS)
